# Test results from PubChem BioAssay (EPA / NIEHS).
# Several values for one entry are separate records, joined by “and”; a condition that tells them apart may be missing. Equal values may be shown once. Inconclusive results are not listed. A structure can be active in one record and inactive in another. Activity calls are given as the source filed them. How the source made its calls, unless noted: active means hit-call score of the fitted dose curve at least 0.9, where 1 is the maximum; inconclusive means response in the unintended direction; inactive means score below 0.9. Peptide text beside a SMILES is read from it.
# Tested on: DIO3 (gene 1735)
# Assay: CCTE_GLTED_hDIO3: CCTE's human Deiodinase 3 (DIO3) Inhibition Assay, Great Lakes Toxicology and Ecology Division (GLTED) Lab (AID 2284055);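 further: potency is for inhibition seen as loss of released iodide signal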
# In short: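 Steps: incubate adenovirus-produced hDIO3 with chemical for 3 hours; detect freed iodide via cerium-arsenic Sandell-Kolthoff colorimetry; compare with DMSO baseline.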
row,SMILES,AC50
1,O=C(O)c1cc(O)c2ccccc2c1O,54.1 µM (active)
2,CCCCCCCOC(=O)c1ccc(O)cc1,80.8 µM (active)
3,CCCCC/C=C\C/C=C\CCCCCCCC(=O)O,16.9 µM (active)
4,C/C=C/C=C/CCCCCCCO,16.4 µM (active)
5,CCCCCCCCCCCCCCCCCCOS(=O)(=O)O,3.04 µM (active)
6,O=c1c(O)c(-c2ccc(O)cc2O)oc2cc(O)cc(O)c12,33.5 µM (active)
7,CCCCCCCCCCCCc1ccc(O)cc1,11.2 µM (active)

# Tested on: not listed separately
# Assay: CCTE_Shafer_MEA_dev_LDH: CCTE's Lactate Dehydrogenase Assay for Cytotoxicity in the Neural Network Formation Assay, Shafer Lab (AID 2284068);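 further: exposure for twelve days from plating with re-dosing on DIV 5 and 9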
# In short: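 Cytotoxicity companion to network-formation recordings: rat cortical neurons received compound over 12 days of development, re-dosed at DIV 5 and 9 feeds. Viability was inferred from LDH enzyme activity relative to DMSO.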
SMILES,AC50,outcome
C[N+](C)(C)CCCNS(=O)(=O)C(F)(F)C(F)(F)C(F)(F)C(F)(F)C(F)(F)C(F)(F)C(F)(F)C(F)(F)F,15 µM (active),
Cc1noc(NS(=O)(=O)c2ccc(N)cc2)c1C,,inactive
CCCCNS(=O)(=O)c1ccccc1,,inactive
COC(=O)[C@H](Cc1ccccc1)NC(=O)[C@@H](N)CC(=O)O (H-Asp-Phe-OMe),,inactive

# Tested on: not listed separately
# Assay: CCTE_Shafer_MEA_acute_AB: CCTE's Alamar Blue Assay for Cytotoxicity in the Neural Acute Assay, Shafer Lab (AID 2284069);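 further: active compounds lower the viability signal compared with DMSO wells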
# In short: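 Metabolic activity in chemically exposed rat cortical neurons (MEA cultures, day 13/15 post-plating) measured via CellTiter Blue resazurin reduction, 544/590 nm fluorescence; fitted relative to DMSO, with signal loss indicating reduced viability.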
row,SMILES,outcome
1,Nc1cccc(N)n1,inactive
2,C1CNCCN1,inactive
3,CC(CCC(=O)O)(c1ccc(O)cc1)c1ccc(O)cc1,inactive
4,c1ccc(Nc2cccc3ccccc23)cc1,inactive
5,Cc1c(C(=O)c2c[nH]n(C)c2=O)ccc(S(C)(=O)=O)c1C1=NOCC1,inactive

# Tested on: not listed separately
# Assay: CCTE_Shafer_MEA_dev_AB: CCTE's Alamar Blue Assay for Cytotoxicity in the Neural Network Formation Assay, Shafer Lab (AID 2284083);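 further: twelve days of exposure from plating with re-dosing on DIV 5 and 9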
# In short: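 Fluorescent resazurin reduction serves as the viability read-out, with DMSO as negative control and baseline. Cells were primary rat cortical neurons grown on MEA plates and dosed from day 0 to day 12, treatment renewed on DIV 5 and 9.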
SMILES,AC50,outcome
C[N+](C)(C)CCCNS(=O)(=O)C(F)(F)C(F)(F)C(F)(F)C(F)(F)C(F)(F)C(F)(F)C(F)(F)C(F)(F)F,15 µM (active) and 7.64 µM (active),
Cc1noc(NS(=O)(=O)c2ccc(N)cc2)c1C,,inactive
CCCCNS(=O)(=O)c1ccccc1,,inactive
COC(=O)[C@H](Cc1ccccc1)NC(=O)[C@@H](N)CC(=O)O (H-Asp-Phe-OMe),,inactive
Cc1c(C(=O)c2c[nH]n(C)c2=O)ccc(S(C)(=O)=O)c1C1=NOCC1,,inactive

# Tested on: not listed separately
# Assay: CCTE_Shafer_MEA_acute_LDH: CCTE's Lactate Dehydrogenase Assay for Cytotoxicity in the Neural Acute Assay, Shafer Lab (AID 2284086);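 further: active means LDH release rises above DMSO vehicle level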
# In short: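 Cytotoxicity readout: spectrophotometric LDH activity in supernatant of rat primary cortical neurons, post-plating day 13 or 15, sampled after 40 min compound exposure; signal gain relative to DMSO baseline.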
row,SMILES,outcome
1,CCCCCCCCCCCC(=O)N(C)CC(=O)O,inactive
2,Nc1cccc(N)n1,inactive
3,CC(C)C(=O)OCCc1ccccc1,inactive
4,Nc1nc(N)nc(-c2ccccc2)n1,inactive
5,CCCC(C)C(=O)OCC (centres undefined),inactive
6,CC(CCC(=O)O)(c1ccc(O)cc1)c1ccc(O)cc1,inactive
7,CC/C=C\CCOC(=O)c1ccccc1O,inactive
8,c1ccc(Nc2cccc3ccccc23)cc1,inactive
9,Oc1ccccc1Cc1ccccc1O,inactive
10,CC1(C)CC(O)CC(C)(C)N1[O],inactive
11,COC(=O)[C@H](Cc1ccccc1)NC(=O)[C@@H](N)CC(=O)O (H-Asp-Phe-OMe),inactive
12,Cc1c(C(=O)c2c[nH]n(C)c2=O)ccc(S(C)(=O)=O)c1C1=NOCC1,inactive

# Tested on: not listed separately
# Assay: CCTE_Shafer_MEA_dev_mutual_information_norm: CCTE's Neural Network Formation Assay for Mutual Information Normalization, Shafer Lab (AID 2284091; active means hit-call score of the fitted dose curve at least 0.9, where 1 is the maximum; inactive means score below 0.9;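 on AC50: mutual information between electrodes summarised as area under curve across four recording days; potency is for a decrease in mutual information relative to DMSO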)
# In short: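 Shared information across electrodes, tracked on days 5, 7, 9 and 12 of network development and collapsed as trapezoidal area under the curve. Rat cortical cultures were treated continuously from plating, with treatment renewed at feeds on DIV 5 and 9; DMSO baseline, negative-direction fit.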
SMILES,AC50,outcome
C[N+](C)(C)CCCNS(=O)(=O)C(F)(F)C(F)(F)C(F)(F)C(F)(F)C(F)(F)C(F)(F)C(F)(F)C(F)(F)F,906 nM (active) and 914 nM (active),
Cc1noc(NS(=O)(=O)c2ccc(N)cc2)c1C,,inactive
CCCCNS(=O)(=O)c1ccccc1,,inactive
COC(=O)[C@H](Cc1ccccc1)NC(=O)[C@@H](N)CC(=O)O (H-Asp-Phe-OMe),,inactive
Cc1c(C(=O)c2c[nH]n(C)c2=O)ccc(S(C)(=O)=O)c1C1=NOCC1,,inactive

# Tested on: not listed separately
# Assay: CCTE_Shafer_MEA_dev_correlation_coefficient_mean: CCTE's Neural Network Formation Assay for Mean Correlation Coefficient, Shafer Lab (AID 2284093; active means hit-call score of the fitted dose curve at least 0.9, where 1 is the maximum; inactive means score below 0.9;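 on AC50: well mean pairwise spike train correlation integrated as AUC over recording days 5 to 12; potency fitted for loss of correlation relative to DMSO vehicle wells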)
# Method: CCTE_Shafer_MEA_dev assay is conducted using Axion Biosystems 48 well microelectrode array (MEA) plates and Maestro recording system. Each well of the MEA plate contains a grid of 16 microelectrodes embedded in the culture surface. Electrically active cells, such as neurons, can be cultured over the electrodes, and electrical activity in these cells can be recorded extracellularly. The spontaneous firing of neurons is captured from each electrode on a microsecond timescale providing both temporally and spatially precise data. […] The CCTE_Shafer_MEA_dev assay uses primary cultures of rat cortical neurons. Recordings are made on days post-plating 5, 7, 9 and 12. As these cultures mature over time, neural networks develop functional activity and form cohesive networks in which electrical activity can be highly coordinated. CCTE_Shafer_MEA_dev_correlation_coefficient_mean is 1 of 19 assay components of the CCTE_Shafer_MEA_dev assay. It measures the correlation coefficent of spikes (action potential firings) between every pair of electrodes in a well during a recording in a microelectrode array (MEA) using Axion Biosystems Maestro 768 channel amplifier with the AxIS adaptive spike detector. The pairwise correlations are averaged across active electrodes to report a well-mean value. To collapse across multiple recordings made on days post-plating 5, 7, 9 and 12, the trapezoidal area-under-the-curve of the component is calculated.Data from the assay component CCTE_Shafer_MEA_dev_correlation_coefficient_mean was analyzed into 1 assay endpoint. This assay endpoint, CCTE_Shafer_MEA_dev_correlation_coefficient_mean, was analyzed in the negative analysis fitting direction relative to DMSO as the negative control and baseline of activity. Using a type of functional reporter, gain or loss-of-signal activity can be used to understand electrical activity.
# On the day prior to culture, each well was coated thoroughly with 150 uL of 0.05% polyethyleneimine (PEI, Sigma Cat P3143) in 50 mM HEPES (Sigma Cat H7523) at a pH of 8. The plate was incubated at 37C for one hour. PEI was rinsed out with 500 uL of sterile water three times. Plates were stored at 4C until the day of culture. This culture was plated at a seeding density of 1.5 x 10^5 cells/well on a 48-well MEA plate, prepared as described above. Cells were administered via a 25 uL media/laminin ([…]; Sigma Cat L2020-1MG) drop directly onto the microelectrode array, as adding the cells with the laminin results in better attachment than pre-coating with laminin. After 2 hours, an additional 475 uL of cortical media was added and the cells returned to the incubator. Exposure starts at day 0 of plating and is continued over twelve days of network development until the experiment is terminated. Cells are fed with fresh medium on DIV 5 and 9, following the recordings on those days. The entire volume of media in the well is exchanged and any vehicle or compound treatment is renewed. Complete details are found in OP-NHEERL/ISTD/SBB/TJS/2015-03-r0 (available on request, email shafer.tim@epa.gov). Measurement of the electrical activity is non-invasive, and recordings can be made from the same plate over multiple different days of the culture. In cortical neurons, this allows for the measurement of extracellular action potentials over the period during which networks form in the MEA plate.
SMILES,AC50,outcome
C[N+](C)(C)CCCNS(=O)(=O)C(F)(F)C(F)(F)C(F)(F)C(F)(F)C(F)(F)C(F)(F)C(F)(F)C(F)(F)F,4.2 µM (active),inactive
Cc1noc(NS(=O)(=O)c2ccc(N)cc2)c1C,,inactive
CCCCNS(=O)(=O)c1ccccc1,,inactive
COC(=O)[C@H](Cc1ccccc1)NC(=O)[C@@H](N)CC(=O)O (H-Asp-Phe-OMe),,inactive
Cc1c(C(=O)c2c[nH]n(C)c2=O)ccc(S(C)(=O)=O)c1C1=NOCC1,,inactive
